Screening data deposited in PubChem BioAssay by several laboratories.
KLK7 zymogen act – proKLK7 zymogen activators, primary screen, biochemical, fluorescence intensity. Kallikrein-7 (Homo sapiens), P49862. purified proKLK7, EDANS-DABCYL substrate fluorescence; 100% is mature enzyme control, 0% vehicle. activation, % at 7 µM. 370,000 tested, 0.9% active;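 active = activation above the mean of all tested compounds plus 3 SD, computed per campaign excluding outliers beyond control limits, cut at about 13% in these data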
FAS TE block – FAS thioesterase domain inhibitors, primary screen, biochemical, fluorescence intensity, uHTS; Fatty acid synthase (Homo sapiens), P49327; recombinant FAS-TE, OMFH fluorogenic substrate, fluorescence endpoint; inhibition, % at 15 µM; 360,000 tested, 0.67% active; AID 602261, 2012;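 active = compounds whose normalised, plate-corrected inhibition of enzyme fluorescence in the single-dose primary screen is 50% or more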
Target sequence (P49327 whole entry, looked up, the tested form may be a part): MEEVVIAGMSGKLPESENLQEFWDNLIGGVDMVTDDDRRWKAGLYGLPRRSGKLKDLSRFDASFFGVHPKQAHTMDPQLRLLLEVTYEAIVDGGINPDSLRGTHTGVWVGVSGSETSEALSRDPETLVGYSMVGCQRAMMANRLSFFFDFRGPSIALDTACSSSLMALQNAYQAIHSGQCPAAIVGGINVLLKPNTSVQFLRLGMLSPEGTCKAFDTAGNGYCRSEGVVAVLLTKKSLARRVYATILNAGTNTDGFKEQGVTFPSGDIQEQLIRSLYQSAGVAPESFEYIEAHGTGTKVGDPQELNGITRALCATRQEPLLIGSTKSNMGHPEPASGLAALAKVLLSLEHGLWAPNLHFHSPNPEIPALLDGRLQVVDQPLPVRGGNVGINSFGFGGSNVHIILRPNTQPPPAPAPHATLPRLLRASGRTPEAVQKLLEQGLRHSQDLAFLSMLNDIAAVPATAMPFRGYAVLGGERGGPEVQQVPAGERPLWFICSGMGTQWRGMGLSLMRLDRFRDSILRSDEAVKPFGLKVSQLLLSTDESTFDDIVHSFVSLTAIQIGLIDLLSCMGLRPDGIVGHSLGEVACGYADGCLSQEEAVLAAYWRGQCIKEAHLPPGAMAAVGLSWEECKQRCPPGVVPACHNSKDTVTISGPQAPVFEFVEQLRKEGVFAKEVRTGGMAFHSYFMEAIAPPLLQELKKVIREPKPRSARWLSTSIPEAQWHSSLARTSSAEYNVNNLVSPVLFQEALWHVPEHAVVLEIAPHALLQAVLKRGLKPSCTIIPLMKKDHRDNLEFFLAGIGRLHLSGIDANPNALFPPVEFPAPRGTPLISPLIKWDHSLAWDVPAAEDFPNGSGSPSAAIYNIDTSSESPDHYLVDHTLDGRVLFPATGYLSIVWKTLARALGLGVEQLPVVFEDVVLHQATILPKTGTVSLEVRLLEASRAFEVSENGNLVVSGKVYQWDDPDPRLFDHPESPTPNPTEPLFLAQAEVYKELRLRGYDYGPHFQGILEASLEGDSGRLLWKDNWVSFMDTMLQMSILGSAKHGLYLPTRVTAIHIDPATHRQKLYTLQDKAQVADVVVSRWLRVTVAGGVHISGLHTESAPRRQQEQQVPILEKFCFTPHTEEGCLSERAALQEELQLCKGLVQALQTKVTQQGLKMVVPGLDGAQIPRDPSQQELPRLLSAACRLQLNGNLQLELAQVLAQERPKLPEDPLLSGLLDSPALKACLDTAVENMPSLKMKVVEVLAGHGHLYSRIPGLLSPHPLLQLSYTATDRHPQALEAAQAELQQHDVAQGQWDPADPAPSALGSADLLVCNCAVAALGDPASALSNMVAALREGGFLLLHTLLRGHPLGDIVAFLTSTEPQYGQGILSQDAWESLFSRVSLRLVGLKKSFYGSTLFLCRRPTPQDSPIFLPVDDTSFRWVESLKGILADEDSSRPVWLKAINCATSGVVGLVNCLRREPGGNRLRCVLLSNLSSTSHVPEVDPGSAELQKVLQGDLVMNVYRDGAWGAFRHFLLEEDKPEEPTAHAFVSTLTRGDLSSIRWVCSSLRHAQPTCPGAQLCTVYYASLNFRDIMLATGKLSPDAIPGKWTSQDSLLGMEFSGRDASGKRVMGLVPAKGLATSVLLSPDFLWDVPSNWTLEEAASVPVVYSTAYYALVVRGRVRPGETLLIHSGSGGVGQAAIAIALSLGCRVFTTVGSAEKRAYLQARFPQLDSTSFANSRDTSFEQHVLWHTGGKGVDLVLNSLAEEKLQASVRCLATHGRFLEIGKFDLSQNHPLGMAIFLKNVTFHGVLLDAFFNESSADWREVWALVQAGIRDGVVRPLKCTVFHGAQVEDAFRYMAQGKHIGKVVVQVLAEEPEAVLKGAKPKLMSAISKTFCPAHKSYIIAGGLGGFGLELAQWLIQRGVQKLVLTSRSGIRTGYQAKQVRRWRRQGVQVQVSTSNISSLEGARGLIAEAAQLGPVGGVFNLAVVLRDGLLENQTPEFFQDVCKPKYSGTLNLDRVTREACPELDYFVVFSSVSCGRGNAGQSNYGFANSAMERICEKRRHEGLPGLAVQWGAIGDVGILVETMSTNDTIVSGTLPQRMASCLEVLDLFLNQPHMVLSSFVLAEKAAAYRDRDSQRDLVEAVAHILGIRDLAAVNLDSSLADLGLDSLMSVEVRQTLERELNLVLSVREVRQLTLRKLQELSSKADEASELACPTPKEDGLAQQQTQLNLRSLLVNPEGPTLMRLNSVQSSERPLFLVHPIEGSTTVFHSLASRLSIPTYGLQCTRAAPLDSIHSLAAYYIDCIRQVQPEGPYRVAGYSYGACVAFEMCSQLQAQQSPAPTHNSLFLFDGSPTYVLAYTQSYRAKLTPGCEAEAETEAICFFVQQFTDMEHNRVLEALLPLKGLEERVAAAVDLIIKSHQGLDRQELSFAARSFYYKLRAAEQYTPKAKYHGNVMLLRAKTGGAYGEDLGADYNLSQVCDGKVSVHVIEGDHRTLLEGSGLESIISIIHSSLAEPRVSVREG
SMARCA2 act – SMARCA2 (BRM) function activators, primary screen, cell-based, luminescence, high throughput. MG213 cells, MMTV-luciferase reporter, dexamethasone, overnight. activation, % at 9.1 µM. 370,000 tested, 1% active; in the data active = activation above about 7.8%
FXN GAA850 act – FXN promoter activators, primary screen, cell-based, luciferase luminescence, HEK293 lucGAA850 | HEK293 lucGAA850 FXN promoter luciferase reporter, 24 h; percent of 10 µM SAHA response | activation, % at 6 µM | 360,000 tested, 0.56% active | AID 540364, 2011;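 active = activation above the average of all compounds screened plus 3 SD, cutoff fixed separately per campaign, cut at about 7.5% in these data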
KLK7 act conf – proKLK7 zymogen activators, confirmation, biochemical, fluorescence intensity, triplicate. shares compounds with KLK7 zymogen act. purified proKLK7, EDANS-DABCYL substrate fluorescence; scaled: vehicle 0, mature enzyme 100. activation, % at 7 µM. 3,200 tested, 68% active. AID 686949, 2013;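 active = activation, as change over the incubation, above the mean of all tested compounds plus 3 SD, cut at about 13% in these data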
EDANS interfere – EDANS-DABCYL substrate optical interference, artefact control for kallikrein-7 zymogen activator project, biochemical, fluorescence intensity, high throughput | shares compounds with KLK7 zymogen act | no enzyme, 4 h; solvent 0%, active enzyme control 100% | activation, % at 7 µM | 3,200 tested, 80% active;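 active = activation above the all-compound mean plus 3 SD, ignoring values outside control-based bounds, cut at about 4.8% in these data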;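 note: value is the 4 h activation minus the activation read at time zero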
K7 EDANS ctr – EDANS fluorescence interference in dose response, no enzyme; EDANS-DABCYL peptide fluorescence interference; shares compounds with KLK7 zymogen act; EC50, µM; 250 tested, 20% active;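 active = compounds that raise the fluorescence signal in this interference counterscreen, with EC50 at or below 10 µM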;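 note: intact quenched peptide substrate alone read at 355 nm excitation and 520 nm emission; signal is fluorescence gain from T0 to T4 after four hours at room temperature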
Numbers stand for hits; i = inactive; nt = no result shown. Most compounds without a hit are left out; they make up all but 2.9% or so of the library.

SMILES	KLK7 zymogen act	FAS TE block	SMARCA2 act	FXN GAA850 act	KLK7 act conf	EDANS interfere	others
Cc1ccc(-c2c(NC(=O)C3CC3)nc3ncccn23)cc1	22.7	nt	i	nt	29.7	34.6
COc1ccc(NC(=O)CCC(=O)Nc2cc(OC)c(NC(=O)c3cccs3)cc2OC)cc1	i	i	i	i	nt	nt
Cc1nnc(NC(=O)C2CC(=O)N(Cc3ccccc3)C2)s1 (centres undefined)	i	i	i	i	nt	nt
COc1ccc(-c2cn3cccnc3n2)cc1NC(=O)CC(C)C	i	i	i	i	nt	nt
COc1ccc(/C=C/C(=O)Nc2ccncc2)cc1OC	17.4	i	i	i	12.8	13.1
N#Cc1cc(C(=O)c2cc(F)ccc2O)cn(-c2nccs2)c1=O	24.9	i	i	i	42.0	46.3
CSC[C@H](NC(=O)COc1cc2c(c3oc(=O)c(C)c(C)c13)CCC(C)(C)O2)C(=O)O	60	i	i	i	62	70
COc1cccc(=O)c2c(C)n(-c3ccc(C(=O)O)cc3)c(C)c12	i	i	i	i	nt	nt
COCCNC(=O)c1ccccc1NC(=O)Nc1ccccc1	i	i	i	i	nt	nt
O=[N+]([O-])c1cccnc1Oc1ccc(F)cc1	i	i	i	i	nt	nt
Cc1nc2sc(C#N)c(N)c2c2c1CCCC2	15.1	i	i	i	15.0	21.6
COc1ccc2[nH]c3c(Cl)ncnc3c2c1	i	i	i	i	nt	nt
CS(=O)(=O)Nc1ccc(-c2cn3cccnc3n2)cc1	123	i	i	i	39	39
CC1(c2ccccc2Cl)NC(=O)N(CC(=O)Nc2ccc(N3CCCCC3)cc2)C1=O (centres undefined)	i	i	i	i	nt	nt
O=C(c1ccc(S(=O)(=O)N2CCCC2)cc1)N1CCC(CN2C(=O)c3cccc4cccc(c34)C2=O)CC1	i	i	i	i	nt	nt
CCOC(=O)C1CCN(C(=O)Nc2ccc3nccnc3c2)CC1	14.2	i	i	i	71.4	70.8
CSC[C@H](NC(=O)COc1cc2c(c3oc(=O)cc(C)c13)CCC(C)(C)O2)C(=O)O	24	i	i	i	60	64
COc1ccc2[nH]c(=O)c(C(=O)O)cc2c1	19	i	i	i	i	21
O=C1/C(=C/c2ccc(O)c(O)c2)Oc2cc(O)ccc21	45	i	i	i	109	118
CCOC(=O)[C@]12CCCCC/C=C\1N(Cc1ccc(OC)cc1)C(=O)[C@H]2CC(=O)NCc1ccccc1	i	nt	i	nt	nt	nt
CCOc1ccccc1N1CCN(C(=S)NCc2ccccc2)CC1	i	i	i	i	nt	nt
Nc1ccc2nn(-c3ccccc3)nc2c1	29.9	i	i	i	66.4	67.6
O=C(Nc1cccc2ccccc12)c1ccc(OC(=S)N2CCOCC2)cc1	i	i	i	i	nt	nt
CCC1(O)C(=O)OCc2c1cc1n(c2=O)Cc2cc3cc(O)ccc3nc2-1 (centres undefined)	64	i	i	i	74	77
COc1ccc(N2C(=O)CC(NNC(=O)c3ccc(Br)s3)C2=O)cc1 (centres undefined)	i	i	i	i	nt	nt
SMILES	KLK7 zymogen act	FAS TE block	SMARCA2 act	FXN GAA850 act	KLK7 act conf	EDANS interfere	others
C#CCNC(=O)C1=C[C@H](C2CC2)C[C@H](OCCCCO)O1	i	i	i	i	nt	nt
COc1cccc2c(=O)ccoc12	i	i	i	i	nt	nt
O=C(O)c1ccc(C=NN=C2c3ccccc3-c3ccccc32)cc1	i	i	i	i	nt	nt
CC(C)=CCn1c2ccc(NC(=O)NCc3ccc(F)cc3)cc2c(=O)n1C	18	i	i	i	i	i
O=C(Nc1ccc2c(c1)OCCO2)c1cccs1	i	i	i	i	nt	nt
Cc1cc(C)n2cc(CSc3ccccn3)nc2n1	i	i	i	i	nt	nt
CCNC(=O)/C(C#N)=C/c1c(N2CCN(c3ccccc3)CC2)nc2ccccn2c1=O	14	i	i	i	19	16	K7 EDANS ctr=i
Cc1cc(=O)oc2c(CN(C)Cc3ccccc3)c(O)ccc12	74.7	i	i	i	72.2	78.3
CCN(CC)S(=O)(=O)c1cccc(-c2cn3cccnc3n2)c1	21	i	i	i	38	25	K7 EDANS ctr=i
